# Source: PubChem BioAssay (National Center for Advancing Translational Sciences (NCATS))
# DT40 TDP1 CPT – qHTS for Inhibitors of human tyrosyl-DNA phosphodiesterase 1 (TDP1): qHTS in cells in presence of CPT. chicken DT40 Tdp1-/-;hTDP1 cells + 20 nM CPT, ATP luminescence, 48 h. Potency, µM (series often up to 46.2 µM), usual class: inhibitors. 12% of 420,000 active; also: nearly all actives have a fitted effect of over 55% in size
#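 Chicken DT40 Tdp1-/- cells complemented with human TDP1, 400 cells/well, exposed to compounds plus 20 nM camptothecin for at least 48 h at 37 C; viability read as ATP content by CellTiter-Glo luminescence.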
# VP16 counter – VP16 counterscreen qHTS for inhibitors of ROR gamma transcriptional activity; AID 2546, 2010; Potency, µM (doses to about 53.6 µM), usual class: inhibitors; Drosophila S2 Gal4-VP16 UAS-luciferase, luminescence, 20 h; 3.5% of 310,000 active;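 also: Gal4-VP16 expression switched on by copper sulfate through the metallothionein promoter; nearly all actives have a fitted effect of over 50% in size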
# ALOX12 inh – Primary qHTS assay for inhibitors of human arachidonate 12S-lipoxygenase (ALOX12): Round 2; Polyunsaturated fatty acid lipoxygenase ALOX12 (Homo sapiens), P18054; purified 12hLO, xylenol orange hydroperoxide absorbance; 1.1% of 580,000 active; Potency, µM (titrated, usually from 108 µM), hits mostly inhibitors
#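 Purified human 12hLO at 150 nM in 25 mM Hepes, 0.01% Triton X-100, pH 7.0, preincubated 15 min at room temperature with compound. Reaction started with 40 uM arachidonic acid, 30 min at room temperature. Hydroperoxide measured by Fe-xylenol orange, 573/405 nm absorbance ratio.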
# ELG1 repair inh – qHTS screen for small molecules that inhibit ELG1-dependent DNA repair in human embryonic kidney (HEK293T) cells expressing luciferase-tagged ELG1; Potency, µM (highest dose often 46.1 µM), actives largely listed as inhibitors; AID 504467, 2011; HEK293T ELG1-luciferase reporter, luminescence, 16 h; DNA damage induced by 5-fluorouridine; 2.3% of 330,000 active; also: nearly all actives have a fitted effect of over 55% in size
#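 Reporter activity after DNA damage by 5-fluorouridine is monitored. Compound-treated cells incubate 16 hr at 37 °C, then ONE-Glo is added for 30 min before luminescence reading.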
# DT40 TDP1 no CPT – qHTS for Inhibitors of human tyrosyl-DNA phosphodiesterase 1 (TDP1): qHTS in cells in absence of CPT; DT40 Tdp1-/- hTDP1 cells, no CPT, ATP luminescence, 48 h; AID 686978, 2013; 15% of 420,000 active; Potency, µM (top dose mostly 46.2 µM), actives largely listed as inhibitors; also: nearly all actives have a fitted effect of over 55% in size
#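 A cellular qHTS used chicken DT40 cells lacking endogenous Tdp1 but carrying stably transfected human TDP1. Compounds were applied without camptothecin, and cell growth kinetics were judged by ATP-dependent luminescence after ≥48 hr.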
# RORgamma inh – qHTS for inhibitors of ROR gamma transcriptional activity. Nuclear receptor ROR-gamma (Mus musculus), P51450. Drosophila S2 Gal4-RORgamma UAS-luciferase reporter, 20 h. Potency, µM (series often up to 53.6 µM), usual class: inhibitors. 5.4% of 310,000 active. AID 2551, 2010; also: nearly all actives have a fitted effect of over 60% in size
# Target sequence (P51450 whole entry, looked up, the tested form may be a part): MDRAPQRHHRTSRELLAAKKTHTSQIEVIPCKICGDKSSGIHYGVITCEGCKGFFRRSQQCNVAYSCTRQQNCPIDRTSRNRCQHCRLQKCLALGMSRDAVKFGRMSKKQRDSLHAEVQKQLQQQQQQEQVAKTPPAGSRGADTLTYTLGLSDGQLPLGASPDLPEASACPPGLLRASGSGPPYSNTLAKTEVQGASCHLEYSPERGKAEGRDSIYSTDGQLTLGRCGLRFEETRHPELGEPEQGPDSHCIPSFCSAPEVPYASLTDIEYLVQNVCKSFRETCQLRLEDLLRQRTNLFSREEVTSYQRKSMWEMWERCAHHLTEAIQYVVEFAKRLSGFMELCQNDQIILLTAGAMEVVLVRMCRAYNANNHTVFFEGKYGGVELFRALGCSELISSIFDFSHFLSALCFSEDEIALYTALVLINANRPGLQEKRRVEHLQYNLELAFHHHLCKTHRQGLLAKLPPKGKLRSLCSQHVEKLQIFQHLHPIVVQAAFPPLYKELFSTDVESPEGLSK
#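 Luminescence from a UAS-regulated Photinus luciferase reporter in stably transfected Drosophila Schneider cells is measured; decreased signal marks ROR gamma inhibition. Fusion expression is induced by 700 uM copper sulfate for 20 hr.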
# A number is an active result; – = inactive; ? = inconclusive; · = not tested or not shown; [ ] = remark or other dose. Shown are actives, neighbours in structure and some others; about 15% of the full set was active somewhere. Calls follow the shape of the dose curve; as a rule, active = well fitted curve in the direction sought with a large enough effect; inconclusive = small, poorly fitted or top-dose-only effect, or another doubt; inactive = no such curve, though single readings can be large; an effect the other way counts as inactive or inconclusive.
SMILES,DT40 TDP1 CPT,VP16 counter,ALOX12 inh,ELG1 repair inh,DT40 TDP1 no CPT,RORgamma inh
CC1CCCCN1C(=O)c1ccc2c(c1)N(Cc1cccc(Cl)c1)C(=O)c1ccccc1S2=O (configuration not stated),?,·,?,·,20.6µM,·
Cc1ccc2c(Cl)c(C)c(N3CCCCC3)nc2n1,?,?,–,–,?,4µM
c1ccc(Oc2ccc(-c3cc(NCCc4cccnc4)n4nccc4n3)cc2)cc1,?,·,?,·,–,·
CC(=O)Nc1ccc(-c2ccnc3c2CC(C(=O)Nc2ccc(C(C)C)cc2)O3)cc1 (configuration not stated),?,·,–,·,?,·
CCC(NC(=O)C1CCCO1)c1ccc(C)cc1 (configuration not stated),·,·,–,·,·,·
Cc1ccc(Cn2ccc(=O)c(Cc3c(Cl)cccc3Cl)c2C)cc1,–,–,–,–,–,–
COc1ccc(C(=O)/C=C/C(=O)N(Cc2ccccc2OC)C(C(=O)NC2CCCCC2)c2ccncc2)c(O)c1 (configuration not stated),?,–,–,20.6µM,20.6µM,–[10 µM]
CN1CCN(C(=O)C2(N(C)CCc3ccccc3)Cc3ccccc3C2)CC1,·,·,–,·,·,·
Cc1ccc2c(C)c(C(=O)N3CCN(c4ncccn4)CC3)oc2c1C,21µM,·,–,–,16µM,·
Cc1ccc(C[n+]2cc(-c3ccc(Cl)cc3)n3c2CCC3)cc1,5.2µM,–,–,4.6µM,2.3µM,–
O=[N+]([O-])/C(C(Cl)=C(Cl)Cl)=C(\Sc1ccccc1)N1CCCCC1,18µM,–,?,–,23µM,–
CC(=O)c1ccc(-c2cnc3c(NC=O)cc(-c4cccc(C(=O)N(C)C)c4)cn23)cc1,5.2µM,·,–,·,7.3µM,·
O=C(NC1CCN(Cc2ccccc2)CC1)C1CCN(S(=O)(=O)c2ccc(Cl)cc2)CC1,?,?,?,–,16µM,?
CCCNC(=O)C1(C)CCN(CCS(=O)(=O)c2ccc(C)cc2)C1 (configuration not stated),–,·,–,·,–,·
COc1ccc(OC)c(CCNC(=O)c2cnn(-c3ccc(C)cc3C)c2C2CCN(C(=O)OC(C)(C)C)CC2)c1,4.6µM,·,–,·,15µM,·
CCN(CC)/C(Sc1ccccc1)=C(/C(Cl)=C(Cl)Cl)[N+](=O)[O-],21µM,–,7.9µM,–,?,–
O=C(O)CN1C(=O)/C(=C\c2cccc(OCc3ccc(Cl)cc3)c2)SC1=S,–,·,?,?,–,·
COc1ccccc1/C=N/NC(=O)c1ccc(Br)cc1,–,–,–,?,–,13µM
O=C(COc1ncnc2ccccc12)N(Cc1ccccc1)Cc1ccccc1,·,·,–,·,·,·
c1ccc(-c2nnc(-c3ccccn3)nc2NC2CCCCC2)cc1,6.51µM,?,–,18.4µM,5.8µM,–
CCOC(=O)c1c(C)oc2nc(C)nc(NCc3ccccc3OCC)c12,?,·,–,·,?,·
CC(=O)N1CCN(S(=O)(=O)c2cccc(C(=O)OCc3ccc(C(C)(C)C)cc3)c2)CC1,7.3µM,·,–,–,8.2µM,·
CC(C)NC(=O)CC(c1ccc(F)cc1)N1Cc2ccccc2C1=O (configuration not stated),·,·,–,·,·,·
COC(=O)C(Cc1ccc(OC(=O)c2ccccc2C)cc1)N1Cc2ccccc2C1=O (configuration not stated),?,–,–,–,18µM,?
CCOC(=O)C1CCCN(S(=O)(=O)c2ccc(S(N)(=O)=O)cc2)C1 (configuration not stated),–,–,–,?,?,–
SMILES,DT40 TDP1 CPT,VP16 counter,ALOX12 inh,ELG1 repair inh,DT40 TDP1 no CPT,RORgamma inh
CCCCn1c(=O)[nH]c(=O)c2c1nc(CCC(=O)N1CCCCC1C)n2CC(C)C (configuration not stated),·,·,–,·,·,·
Cc1ccccc1NC(=S)c1ccc2ccccc2n1,?,6.3µM,–,?,?,?
O=C(Nc1ccc(F)cc1F)c1cc(-c2ccc[nH]2)n[nH]1,·,·,11µM,·,·,·
c1ccc(CNc2ncnc3sc4c(c23)CCC4)nc1,?,–,–,?,15µM,–
COc1ccc(C(=O)N/N=C/C(Br)=C/c2ccccc2)cc1,13µM,16µM,–,–,15µM,3.5µM
Cc1nnnn1/C(=C\c1ccccc1)C(=O)OCC(=O)NC1CCCCC1,13µM,·,–,?,15µM,·
COc1cccc(CC(=O)N2CCC3(CC2)N=C(c2ccccc2)NO3)c1,·,·,–,·,·,·
CC(=O)Nc1ccc(NC(=O)C2Cc3c(-c4cccc(NC(C)=O)c4)ccnc3O2)cc1 (configuration not stated),–,·,–,·,–,·
CC(C)CC(=O)NC(Nc1ccccc1F)C(Cl)(Cl)Cl (configuration not stated),?,–,–,–,?,–
O=C(COc1ccccc1)N1CCC2(CC1)CC(N(C(=O)c1ccccc1)C1CC1)CCO2 (configuration not stated),·,·,–,·,·,·
CC1CCC(NC(=O)c2ccc3c(c2)N(Cc2cccc(Cl)c2)C(=O)c2ccccc2S3=O)CC1 (configuration not stated),–,·,–,·,–,·
NC(=O)CC(NC(=O)c1cccc(Br)c1)c1ccc(NCC2CC2)c([N+](=O)[O-])c1 (configuration not stated),?,–,–,–,?,–
Cn1c(N)c(C(=O)COC(=O)c2cc(-c3ccco3)nc3ccccc23)c(=O)n(Cc2ccccc2)c1=O,·,–,·,–,·,–
Cc1ccc(-c2nc(CSCc3ccc(C#N)cc3)cs2)cc1,·,·,–,·,·,·
COC(=O)c1c(-c2ccccc2)csc1NC(=O)c1c(-c2ccccc2)noc1C,–,–,?,?,?,–
Cl/C(=C/c1ccc(Cl)cc1)c1ncc(-c2ccc(Cl)cc2)o1,·,·,35.5µM,·,·,·
CCOc1ccc(/C=C/C(=O)NCCc2ccc(OC)c(OC)c2)cc1,?,–,–,–,23.1µM,–
COc1ccc(/C=C(\C#N)C(=O)Nc2ccccn2)cc1,–,–,–,–,–,–
CCCCn1c(N)c(NCC)c(=O)[nH]c1=O,?,–,–,–,23µM,–
O=S(=O)(c1cccc(NC(=S)N2CCN(c3ccccc3)CC2)c1)C(F)F,13µM,–,–,–,16µM,–
CCOCCCNC(=O)c1cc2c(-c3ccc(OC)c(OC)c3)nn(C)c2s1,7.3µM,·,–,·,18µM,·
CCCCn1c(CN(C)Cc2ccccc2)nc2c1c(=O)n(C)c(=O)n2C,6.51µM,?,–,?,4.11µM,?
CC(C)(C)C(=O)CSc1nnc(COc2ccc(Cl)cc2)n1-c1ccc(Cl)cc1,·,·,–,·,·,·
Cn1c(N)c(C(=O)COC(=O)c2ccc(Cl)c(S(=O)(=O)N3CCCCC3)c2)c(=O)n(C)c1=O,–,–,–,?,?,–
COc1ccc(-c2cn3c(n2)CCC3)cc1,–,–,–,?,–,?
O=C(c1ccc2c(c1)OCCO2)N(Cc1cccnc1)c1nc2c(Cl)cccc2s1,?,·,–,·,23µM,·
